# Laboratory results reported in PubChem BioAssay AID720641 (ICCB-Longwood Screening Facility, Harvard Medical School, 2013).
# Out of some 170,000 compounds screened, about 900 (0.53%) were called active.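 How the source made its calls: active means relative growth at most 50% at the other temperature and 20+ points below 30 °C, or under 10% at both; inactive means the rest, inconclusive results apart.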 Shown is part of a subset that was picked to be rich in actives.
# Assay: Staphylococcus aureus RN4220 growth blockers – two temperatures, LtaS inhibitor project, primary screen (AID 720641)
# Settings: S. aureus RN4220 growth, OD600, 20 h, 42 °C, stronger effect = lower value
SMILES,relative growth,relative growth (measured here: growth at 30 °C)
Oc1ccc(-c2cccc(-c3ccc(O)cc3)c2)cc1,97.5% (inactive),59.9%
Nc1nc(/C(=C/CC(=O)O)C(=O)N[C@@H]2C(=O)N3C(C(=O)O)=CCS[C@H]23)cs1,-0.72% (active),-0.64%
CC(C)(C)c1cc(Cl)c(O)c(NC(=O)c2cncc(Br)c2)c1,112% (inactive),87.7%
COC(=O)C(N)c1ccccc1 (stereo not given),68.2% (inactive),90.3%
CCOC(=O)N1CCC(N(CCOC)C(=S)Nc2ccccc2F)CC1,83.6% (inactive),74.7%
COC(=O)c1ccc(C)c(NS(=O)(=O)c2ccc3c(c2)c(=O)sn3C)c1,0.12% (active),0.2%
O=C(CSc1nc2ccsc2c(=O)n1Cc1ccccn1)Nc1nccs1,94% (inactive),87.2%
Cc1oc2c(F)c(F)c(F)c(F)c2c1S(=O)(=O)Nc1cccc(C(F)(F)F)c1,8.52% (active),1.85%
C=CCNC(=O)c1ccc(S(=O)(=O)N(CC)c2ccccc2)cc1,99.8% (inactive),91%
Nc1ccc(C(=O)Nc2ccc(C(=O)O)cc2N)cc1,108% (inactive),98.5%
CCOC(=O)CCSc1ccccn1,0.28% (active),-0.27%
O=C(Nc1ccc(Cl)c(Cl)c1)Nc1ccnn1C1CCCCC1,-0.5% (active),-0.69%
O=C(Nc1cccc(Cl)c1)Nc1ccccn1,61.4% (inactive),70%
Cc1ccc(CNC(=O)c2ccc(CS(=O)Cc3cccc(Cl)c3)o2)cc1 (stereo not given),116% (inactive),82.8%
Cc1cnc(C(=O)OCc2cc(=O)n3ccsc3n2)cn1,86.6% (inactive),101%
CCCCc1c(COC)nc(-c2ccc(Cl)cc2)[nH]c1=O,122% (inactive),53%
O=C(CN1C(=O)/C(=C/c2ccccc2)Sc2ccccc21)N1CCCC1,109% (inactive),98.3%
CCOC(=O)c1cc2oc(C)cc2n1CCCN1C(=O)c2ccccc2C1=O,-0.65% (active),-0.53%
O=C(COC(=O)c1n[nH]c2ccccc12)Nc1ccc(N2CCOCC2)cc1,104% (inactive),96.3%
Cc1cc2oc(=O)cc(Cn3nnc(-c4ccc(F)cc4)n3)c2cc1C,84.4% (inactive),95.6%
COc1ccc(/C=C/C(=O)N2CCCC2)cc1OC,81.4% (inactive),88.8%
CC(C)(C)C(=O)OCC(=O)Nc1ccccc1,124% (inactive),92.1%

SMILES,relative growth,relative growth (measured here: growth at 30 °C)
CCc1nnc(NC(=O)C2CCCN2S(=O)(=O)c2ccccc2)s1 (stereo not given),119% (inactive),89.3%
CCOC(=O)c1cnc(SCSc2nc3ccccc3s2)nc1N,86.4% (inactive),87%
CCSc1ncc(Cl)c(C(=O)Nc2cc(C)ccc2C)n1,108% (inactive),85.1%
CC1CCCCN1C(=O)c1ccc(Br)cc1 (stereo not given),99.9% (inactive),91.1%
Cc1ccc2nc(COC(=O)Cn3[nH]c(=O)c4ccccc4c3=O)cc(=O)n2c1,78.6% (inactive),90.7%
C/C=C/c1ccc(OCC(=O)OC(C)C(N)=O)c(OC)c1 (stereo not given),71.1% (inactive),88.7%
c1ccc2c(c1)CC(Nc1ccc3cn[nH]c3c1)C2,1.74% (active),1.83%
O=C(CCCN1C(=O)CSc2ncccc21)N1CCCCC1,98.9% (inactive),84.5%
COc1ccccc1NC(=O)Oc1ccc2ccncc2c1,105% (inactive),97.9%
Cn1c(-c2ccc(C(=O)c3ccccc3)s2)nc2ccccc21,101% (inactive),95.7%
CC(=O)N1CC=C(c2ccc(O)cc2)CC1,37.5% (inactive),31.2%
CCOC(=O)N1CCN(CC(=O)NCCc2ccc(Cl)cc2Cl)CC1,90.9% (inactive),81.3%
COc1ccc(-c2nn(C)c3sc(C(=O)NCCN4CCN(c5ccccc5F)CC4)cc23)cc1OC,82.7% (inactive),76.9%
O=C(NCC12CC3CC(CC(C3)C1)C2)c1cc(-c2ccccc2O)no1,105% (inactive),101%
Cc1ccc(NC(=O)CC2SC(=Nc3ccc(S(N)(=O)=O)cc3)NC2=O)cc1 (stereo not given),100% (inactive),94.2%
CCC(CC)C(=O)N(c1ccc(OC)cc1OC)C1C=CS(=O)(=O)C1 (stereo not given),99.8% (inactive),90.8%
CC(=O)Oc1ccc(OC(C)=O)c2c1C1C=CC2CC1,105% (inactive),99.4%
O=C(Nc1nnc(C2CC2)s1)c1cc(Cl)sc1Cl,77.4% (inactive),68.7%
COc1cccc(OCCCN2CCNCC2)c1,107% (inactive),91%
Cc1ccc(OC(=O)c2cc3ccccc3o2)cc1,0.01% (active),-0.88%
O=C(Nc1cccc(-c2nc3ccccc3o2)c1)c1cccc(OCc2ccccc2)c1,124% (inactive),93.3%
CCCCCc1c(C)nc(-c2ccccn2)[nH]c1=O,1.74% (active),1.83%

SMILES,relative growth,relative growth (measured here: growth at 30 °C)
CCNS(=O)(=O)c1ccc(NC(=O)Nc2cccc(C(F)(F)F)c2)cc1,98.8% (inactive),83.1%
CC(C)(C)C(=O)CN1C(=O)c2ccccc2C1=O,129% (inactive),89.2%
CC(=O)OCC(=O)CC12CC3CC(CC(C3)C1)C2,83.3% (inactive),93.7%
Cc1ccc(CNCc2cccn2-c2sc(C)c(C)c2C(=O)O)cc1,87.6% (inactive),76.5%
CO[C@@H]1[C@@H](OC(N)=O)[C@H](O)[C@H](Oc2ccc3c(O)c(NC(=O)c4ccc(O)c(CC=C(C)C)c4)c(=O)oc3c2C)OC1(C)C,-0.38% (active),0.14%
CC(C)(C)C(=O)Nc1ccc(Br)cc1,109% (inactive),84.5%
c1ccc(-c2nc3ccccc3nc2N2CCCC2)cc1,97.9% (inactive),98.8%
CC(C)(C)c1ccc(S(=O)(=O)N2CCN(C(=O)c3cc(-c4ccc(Br)cc4)n[nH]3)CC2)cc1,99.3% (inactive),102%
CN(C)C(=O)c1csc(C2COc3ccccc3O2)n1 (stereo not given),93.5% (inactive),87.9%
NC(=O)c1oc2ccccc2c1NC(=O)Cc1ccc(Cl)cc1,89.8% (inactive),77.5%
COCC(C)NC(=O)Nc1c[nH]c2ccccc12 (stereo not given),78.5% (inactive),50.9%
CCn1c(SCc2c(C)noc2C)nc2cc(S(=O)(=O)N3CCOCC3)ccc21,63.8% (inactive),94%
CCCCN(CC)S(=O)(=O)c1ccc(C(=O)Nc2nnc(-c3ccc(Cl)s3)o2)cc1,0.22% (active),0.29%
CCN(CC(=O)NCc1ccc(Cl)cc1)C(=O)c1c(C)noc1C,84.2% (inactive),95.1%
CC(NCc1ccc(OC(F)F)cc1OC(F)F)c1ccc(-n2ccnc2)cc1 (stereo not given),101% (inactive),92.4%
FC(F)(F)c1cc(-c2ccc(Br)cc2)n[nH]1,8.64% (active),4.24%
O=C(O)CCCC(=O)Nc1cc(C(F)(F)F)cc(C(F)(F)F)c1,101% (inactive),71.5%
Cn1c(NC(=O)c2ccccc2)nc2ccccc21,9.06% (active),0.29%
O=S(=O)(Nc1ccc2cn[nH]c2c1)c1ccccc1,105% (inactive),98.5%
CC1CCCCN1S(=O)(=O)CCNC(=O)c1ccccc1 (stereo not given),85.7% (inactive),88.4%
Oc1ccc(SSc2ccc(O)cc2)cc1,3.56% (active),3.94%
CSCCC(=O)Nc1nc2ccccc2[nH]1,113% (inactive),87.5%

SMILES,relative growth,relative growth (measured here: growth at 30 °C)
N#C/C(=C\c1ccc(-c2ccc(S(=O)(=O)N3CCOCC3)cc2)o1)S(=O)(=O)c1ccc(Br)cc1,87.4% (inactive),90.9%
CC(Oc1ccccc1)C(=O)N[C@@H]1C(=O)N2[C@@H]1SC(C)(C)[C@@H]2C(=O)O (stereo not given in full),-1.13% (active),-0.8%
COc1cc(NC(=O)c2cc3ccc4cccnc4c3[nH]2)cc(OC)c1OC,90.5% (inactive),89.8%
COCCCn1c(C)cc(C(=O)CSc2ncnc3ccccc23)c1C,136% (inactive),92.1%
CCOC(=O)CN1C(=O)S/C(=C\c2ccc(-c3ccc(Cl)cc3Cl)o2)C1=O,89.9% (inactive),87%
COc1ccc(OCCN2C(=O)c3ccccc3S2(=O)=O)cc1,102% (inactive),95%
CN1CCC(N(C)C(=O)Nc2c[nH]c3ccccc23)CC1,3.18% (active),6.3%
CCc1ccc(NC(=O)Nc2ccccc2)cc1,93.4% (inactive),96.9%
CCOC(=O)Nc1sccc1C(N)=O,106% (inactive),101%
CC1CCN(C(=O)COc2ccc(-c3nn(C)c(=O)c4ccccc34)cc2)CC1,86.8% (inactive),89.7%
CC(=O)Oc1ccc2occ(C(=O)c3cc4ccccc4o3)c2c1,89.3% (inactive),86.2%
COc1ccc(C2=NC(C)(C)N(CC(=O)Nc3ccccc3)C2=O)cc1,115% (inactive),93.8%
CCn1c(CSc2nc3ccccc3s2)nnc1SC(C)C(=O)Nc1ccc(N(C)C)cc1 (stereo not given),116% (inactive),97.9%
COC(=O)c1ccccc1NC(=O)CSc1ccccn1,93.1% (inactive),93.2%
COC(=O)CN1C(=O)CSc2ccc(S(=O)(=O)Nc3cc(C)ccc3C)cc21,112% (inactive),94%
CSc1ccc(Cl)c(C(=O)OCC(=O)N2CCC(C)CC2)c1,102% (inactive),82%
CCOC(=O)c1oc2nc(-c3ccccc3)cc(-c3ccco3)c2c1N,97.1% (inactive),91.1%
CSc1nc(C)cc(=O)[nH]1,139% (inactive),90.7%
Cc1cc(C)c(NC(=O)C2CC3c4ccccc4C2C2C=CC=CC32)c(C)c1 (stereo not given),123% (inactive),88.2%
